The values that follow come from PubChem BioAssay AID2013 (Sanford-Burnham Center for Chemical Genomics, 2009).

Each structure is given as a SMILES string. The whole screen tested about 290,000 compounds, of which about 370 (0.13%) were called active. Shown is part of a subset that was picked to be rich in actives. Results with a measured potency or affinity are listed apart. Values without a mark were called inactive.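 How the source made its calls: active means spots per cell inhibited over 60%, with over 100 cells counted and total cytoplasm intensity under 500,000; inconclusive means wells with under 100 cells, flagged as likely toxic; inactive means the rest.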

The assay deals with G-protein coupled receptor 55 (Homo sapiens) (UniProt Q9Y2T6). The assay is described as follows: inhibition of LPI-stimulated GPR55 beta-arrestin translocation – imaging, U2OS, beta-arrestin-GFP, LPI agonist, primary screen (AID 2013).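 Further: U2OS cells stably carrying GPR55 and arrestin-GFP stimulated by 5 µM LPI near EC80; imaged beta-arrestin-GFP aggregate spots per cell after agonist stimulation; plate controls were LPI-stimulated DMSO wells for no effect and DMSO wells without LPI for full effect.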 The note with it: LPI antagonism, at 10 µM, stronger effect = higher value.
Chain of G-protein coupled receptor 55 (Homo sapiens) (Q9Y2T6 whole entry, looked up): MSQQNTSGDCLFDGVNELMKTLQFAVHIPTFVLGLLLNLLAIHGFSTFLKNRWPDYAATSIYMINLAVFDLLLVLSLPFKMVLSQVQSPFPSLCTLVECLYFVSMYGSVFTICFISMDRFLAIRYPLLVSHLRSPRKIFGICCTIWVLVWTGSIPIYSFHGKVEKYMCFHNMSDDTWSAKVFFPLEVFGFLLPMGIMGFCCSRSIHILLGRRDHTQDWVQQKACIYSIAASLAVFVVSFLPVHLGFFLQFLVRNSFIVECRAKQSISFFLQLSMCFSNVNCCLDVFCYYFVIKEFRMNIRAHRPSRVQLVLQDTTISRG
Regarding `N=C1SCC(=O)N1c1ncc(Cc2ccc(F)cc2)s1`, the inhibition was 12.6%.

In the case of `COC(=O)c1ccc2c(c1)C(C)(C)C(/C=C/c1ccccc1O)=[N+]2C`, the inhibition is 11.5%.

Consider `Cc1c(O)nc2sc3ccccc3n2c1=O`, for which the inhibition was -0.7%.

In the case of `Cc1nc(N2CCN(C(=O)c3ccco3)CC2)c2c3c(sc2n1)CCC3`, the inhibition is 46.7%.

Turning to `O=[N+]([O-])c1ccc(S(=O)(=O)NCCN2CCOCC2)cc1`, the inhibition is 11.3%.

Regarding `O=C(CSc1n[nH]c(-c2cc(Cl)ccc2Cl)n1)NCCN1C(=O)CSC1=O`, the inhibition was 2.2%.

Consider `Fc1ccc(-c2csc(N3CCOCC3)n2)cc1`, for which the inhibition is -10.5%.

As for `CCCCC(=O)N(Cc1ccc(F)cc1)C1CCS(=O)(=O)C1` (stereo not drawn), the inhibition is -2.9%.

As for `O=C(c1ccco1)N(CC1CCCO1)c1nc(-c2ccccc2)cs1` (stereo not drawn), the inhibition is -1.7%.

As to `CCOC(=O)c1c(NC(=O)c2ccncc2)sc(C)c1C`, the inhibition is -0.7%.

For `C=C(C)CSc1nc2ncc(Cl)cc2[nH]1`, the inhibition is 17.6%.

`CCCSC(=S)NC1CCS(=O)(=O)C1` (stereo not drawn): the inhibition is 1.1%.

`Cc1cccc(NC(=O)C2CC(O)CN2C(=O)Oc2ccccc2)c1` (stereo not drawn): the inhibition was 2.6%.

Take `O=C(COC(=O)c1cc(S(=O)(=O)N2CCc3ccccc3C2)ccc1Cl)NCc1ccco1`: the inhibition is 7.3%.

Turning to `C=CCn1c(SCC(=O)Nc2ccc(F)cc2F)nc2c([nH]c3ccccc32)c1=O`, the inhibition is -3.4%.

As to `COc1ccccc1OCC(=O)N1CCN(C(=O)COc2ccccc2OC)CC1`, the inhibition is 2.2%.

Consider `CCc1ccc(C(=O)NC(=S)Nc2ccc(N3CCOCC3)cc2)cc1`, for which the inhibition is 4.3%.

With `CC(=O)NC1=NC(=O)/C(=C/c2cn(C(C)=O)nc2-c2ccccc2)S1`, the inhibition is 100% (active).

Turning to `Cc1c(CCOC(=O)c2ccccc2)sc[n+]1CC(=O)c1ccc(Br)cc1`, the inhibition was -14%.

As for `CCN=C1S/C(=C\c2cn(C(C)=O)nc2-c2ccccc2)C(=O)N1CC`, the inhibition is -15.2%.

On to `C#CCOCCOCCOCCNc1nc(N2CCN(C(=O)[C@H](CCC(=O)O)n3cc(C(N)CC(C)C)nn3)CC2)nc(N2CCN(C(=O)[C@H](Cc3ccc(O)cc3)n3cc(C(N)[C@H](C)CC)nn3)CC2)n1` (stereo partly drawn), for which the inhibition is 13%.

In the case of `CCCSc1ccc(-c2nn(-c3ccccc3)cc2/C=C(/C#N)C(=O)NCCCOC)cc1`, the inhibition was -5.1%.

For the compound `CN(c1ccc(C(=O)NCCSCc2ccccc2)cc1)S(=O)(=O)c1ccccc1`, the inhibition was -5.5%.

Consider `Oc1ccc(/C=N/Nc2nc(-c3cccnc3)nc3ccccc23)c(O)c1`, for which the inhibition was 1.9%.

Regarding `O=C(NCc1cccnc1)C(=O)Nc1ccc([N+](=O)[O-])cc1`, the inhibition was -2.9%.

In the case of `CCOc1ccc(-n2nc3c(=O)[nH]nc(C)c3c2C)cc1`, the inhibition was 7.8%.

`CCCCC1(CC(=O)OC)C(=O)N(c2ccccc2)N(c2ccccc2)C1=O`: the inhibition is -3.2%.

Turning to `COC(=O)C1=C(N)Oc2c(oc(CO)cc2=O)C1c1ccc(F)cc1` (stereo not drawn), the inhibition is 6%.

For `Cc1ccc(NC2=C/C(=N/S(=O)(=O)c3cccs3)c3ccccc3C2=O)cc1`, the inhibition was 16%.

Take `COc1ccc(Br)cc1S(=O)(=O)Nc1cccc(C)n1`: the inhibition is 9.5%.

In the case of `CCCCN1C(=O)/C(=C/C=C2\N(C)c3ccccc3C2(C)C)SC1=S`, the inhibition was 17.2%.

Take `CN(C)S(=O)(=O)NCCNC(=O)c1cc(OCC(F)(F)F)ccc1OCC(F)(F)F`: the inhibition was -3.8%.

For `O=C(NCc1ccccn1)c1ccc(Cl)c(S(=O)(=O)N2CCCCCC2)c1`, the inhibition was 21.3%.

On to `CCCN1CNC(=S)N(c2ccccc2OC)C1`, for which the inhibition was 10%.

On to `Cc1ccc(NC(=O)C2C3C=CC4(O3)C2C(=O)N(CCCN2CCCCC2)C4C(=O)NC2CCCCC2)cc1C` (stereo not drawn), for which the inhibition is 1.2%.

For the compound `CCCNc1nc(=S)n(-c2ccccc2)c(C)c1C(C)=O`, the inhibition is 4.7%.

As for `Cc1onc(-c2ccc(Cl)cc2Cl)c1C(=O)/C=C/N(C)C`, the inhibition is 3.5%.

On to `O=C(NC12CC3CC(CC(C3)C1)C2)c1ccc(-c2ccccc2Cl)o1`, for which the inhibition is -9.4%.

As for `Cc1ccc(Nc2cc(C)nc(NCc3ccccc3)n2)cc1`, the inhibition is 26.1%.

For the compound `COc1ccc(C2C(C#N)=C(N)Oc3c2c(-c2ccccc2)nn3-c2ccccc2)c(OC)c1OC` (stereo not drawn), the inhibition is 79.5%.

Consider `CCOC(=O)c1ccc(NC(=S)N2CCC(O)CC2)cc1`, for which the inhibition was 1%.

In the case of `COc1ccc(C2c3ccc(O)cc3Oc3ncn(CCCO)c(=N)c32)cc1` (stereo not drawn), the inhibition was 22%.

For `CCOC(=O)CC1C(=O)NCCN1S(=O)(=O)c1ccc(C)cc1` (stereo not drawn), the inhibition is 6.6%.

Take `Cc1cc(C)c(Nc2cc(S(=O)(=O)O)c(N)c3c2C(=O)c2ccccc2C3=O)c(C)c1`: the inhibition was 66.8% (active).

Regarding `COc1ccccc1NS(=O)(=O)c1cc(N)ccc1N1CCCCC1`, the inhibition is -8.3%.

In the case of `c1ccc(-c2nc(N3CCN(c4ccccc4)CC3)nc(-n3ccnc3)n2)cc1`, the inhibition is 24.6%.

Take `N=c1c2c(-c3ccccc3)c(-c3ccccc3)n(Cc3ccco3)c2ncn1Cc1ccccc1`: the inhibition is 70.9% (active).

`O=C(NC(=S)Nc1ccccc1N1CCOCC1)c1ccc([N+](=O)[O-])cc1`: the inhibition is 5%.

As to `CC(C)(C)OC(=O)N1CCC(NC(=O)c2[nH]cnc2C(=O)N[C@@H](Cc2ccccc2)C(=O)OCc2ccccc2)CC1`, the inhibition is 41.8%.

Consider `C=CCCc1ccc(C#N)c(SCc2c(C(=O)OCC)c3cc(OC(C)=O)c(Br)cc3n2C)n1`, for which the inhibition is -23.2%.

In the case of `CCOC(=O)N1CCN(Cc2nc3c(c(=O)n(C)c(=O)n3C)n2CCC(C)C)CC1`, the inhibition is -1.3%.

As for `O=C(CSc1ccc(F)cc1)NC12CC3CC(CC(C3)C1)C2`, the inhibition was -6%.

`CCc1nc(C)cn1S(=O)(=O)c1ccc(Cl)c(Cl)c1Cl`: the inhibition is 18.7%.

In the case of `CCOc1ccc(/C=N/n2c(-c3ccccc3)n[nH]c2=S)cc1`, the inhibition was -1.8%.

Regarding `Cc1cc(C)c(C2C(C#N)=C(N)Oc3n[nH]c(C)c32)cc1CN1CCCC1` (stereo not drawn), the inhibition was 7.5%.

As to `O=S(=O)(NCC1CCN(c2ccc(S(=O)(=O)N3CCOCC3)cc2)CC1)c1ccccc1`, the inhibition is 0.7%.

As to `c1ccc(Nc2nc(NCc3ccco3)c3ccccc3n2)cc1`, the inhibition is 73.7% (active).

Turning to `Cc1c(CCOC(=O)CC23CC4CC(CC(C4)C2)C3)sc[n+]1CC(=O)c1ccc(Br)cc1`, the inhibition was 58.4%.

On to `Cc1cccc2c1CC(C)(C)NC2=C(C#N)C#N`, for which the inhibition is 5%.

With `Cc1ccc(C(=O)C(C)OC(=O)c2ccccc2[N+](=O)[O-])cc1` (stereo not drawn), the inhibition was 9.5%.

Regarding `CCN(Cc1cn2cccnc2n1)C1CCCCC1`, the inhibition is 87.7% (active).

With `CC(C)(C)OC(=O)NCc1ccc(CNC(=O)c2[nH]cnc2C(=O)N[C@@H](Cc2ccccc2)C(=O)OCc2ccccc2)cc1`, the inhibition was 35.5%.

For `O=C(CCS(=O)(=O)c1cccc2nonc12)N1CCOCC1`, the inhibition was -5.5%.

In general, inhibition refers to the relative decrease from the control value, in per cent.
